Test results reported in PMC5540273 (PLoS ONE, 2017).

Key:
Details in all cases: concentration: 1 μM,replicates: in singlicate; n = 1
NEK11 = system: NEK11
NEK1 = system: NEK1
NEK2 = system: NEK2
NEK3 = system: NEK3
NEK4 = system: NEK4
NEK5 = system: NEK5
NEK6 = system: NEK6
NEK7 = system: NEK7
NEK9 = system: NEK9
NIK = system: T1, NIK
T1 construct: gene MAP3K14

NIM1 = system: T2, NIM1
T2 construct: gene MGC42105

NLK = system: NLK
OSR1 = system: T3, OSR1
T3 construct: gene OXSR1

PAK1 = system: PAK1
PAK2 = system: PAK2
PAK3 = system: PAK3
PAK4 = system: PAK4
PAK6 = system: PAK6
PAK7 = system: PAK7
PCTK1 = system: T4, PCTK1
T4 construct: gene CDK16
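Also: KINOMEscan kinase panel screen.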

| Compound | %Inh (NEK11) [%] | %Inh (NEK1) [%] | %Inh (NEK2) [%] | %Inh (NEK3) [%] | %Inh (NEK4) [%] | %Inh (NEK5) [%] | %Inh (NEK6) [%] | %Inh (NEK7) [%] | %Inh (NEK9) [%] | %Inh (NIK) [%] | %Inh (NIM1) [%] | %Inh (NLK) [%] | %Inh (OSR1) [%] | %Inh (PAK1) [%] | %Inh (PAK2) [%] | %Inh (PAK3) [%] | %Inh (PAK4) [%] | %Inh (PAK6) [%] | %Inh (PAK7) [%] | %Inh (PCTK1) [%] |
| --- | --- | --- | --- | --- | --- | --- | --- | --- | --- | --- | --- | --- | --- | --- | --- | --- | --- | --- | --- | --- |
| Cl.Cl.Nc1nc(-c2ccc3c(N)n[nH]c3c2)cc(N2CCCC(NC(=O)c3ccccc3)C2)n1 (stereo not drawn) [GSK2286775] | 0 | 7 | 0 | 23 | 7 | 11 | 0 | 0 | 6 | 0 | 2 | 13 | 0 | 6 | 1 | 0 | 0 | 17 | 0 | 5 |
| CNC(=O)c1ccccc1Sc1ccc2c(/C=C/c3ccccn3)n[nH]c2c1 | 0 | 0 | 5 | 32 | 0 | 11 | 0 | 26 | 1 | 0 | 8 | 100 | 0 | 9 | 8 | 0 | 2 | 10 | 40 | – |
| Cc1ccc2c(-c3ccncc3)c(-c3ccc(F)cc3)nn2c1.Cl [GW461484] | 21 | 0 | 0 | 0 | 11 | 4 | 0 | 0 | 0 | 4 | 13 | 91.3 | 0 | 29 | 30 | 19 | 0 | 7 | 4 | 0 |
| CCN(CC)CCCCNc1ncc2cc(-c3c(Cl)cccc3Cl)c(NC(=O)NC(C)(C)C)nc2n1 | 0 | 43 | 11 | 29 | 0 | 0 | 38 | 0 | 0 | 0 | 6 | 81 | 0 | 18 | 2 | 7 | 0 | 0 | 16 | 0 |
| CCn1c(-c2nonc2N)nc2c(C#CC(C)(C)O)nc(OCCN)cc21.Cl.Cl [GSK902056] | 3 | 0 | 13 | 4 | 20 | 0 | 0 | 0 | 0 | 63 | 10 | 0 | 32 | 11 | 36 | 10 | 68 | 45 | 93.4 | 2 |
| Cl.Cl.NC[C@H](Cc1ccc(C(F)(F)F)cc1)NC(=O)c1cc(Br)c(-c2ccnc3[nH]ccc23)s1 [GSK1487252] | 0 | 15 | 0 | 23 | 4 | 4 | 0 | 0 | 3 | 0 | 4 | 0 | 0 | 37 | 33 | 83 | 0 | 25 | 33 | 0 |
| Nc1nc(Nc2ccccc2)cc(-c2ccc3c(N)n[nH]c3c2)n1 [GSK2225749] | 11 | 0 | 14 | 0 | 5 | 0 | 0 | 0 | 11 | 20 | 15 | 3 | 14 | 27 | 9 | 0 | 0 | 0 | 0 | 0 |
| Cl.Cl.NC[C@H](CC1CCCCC1)NC(=O)c1cc(Br)c(-c2ccnc3[nH]ccc23)s1 [GSK1581427] | 0 | 37 | 0 | 17 | 23 | 0 | 0 | 0 | 1 | 38 | 22 | 0 | 20 | 38 | 36 | 81 | 12 | 28 | 42 | 3 |
